The values that follow come from publication PMC7862700, “An all-to-all approach to the identification of sequence-specific readers for epigenetic DNA modifications on cytosine”.

Holding throughout (test): DAPPL (digital affinity profiling via proximity ligation, sequencing); 10 mM Tris-HCl pH 7.5, 50 mM NaCl, 1 mM DTT, 4% glycerol, room temperature, 30 min; GST-TFs on glutathione beads, 16-mer random dsDNA library, 0.1% formaldehyde crosslink after washing; high values mean tight binding
For one assay, the target named is T1, FLI1 (Homo sapiens, UniProt Q01543 1-452).
T1 sequence: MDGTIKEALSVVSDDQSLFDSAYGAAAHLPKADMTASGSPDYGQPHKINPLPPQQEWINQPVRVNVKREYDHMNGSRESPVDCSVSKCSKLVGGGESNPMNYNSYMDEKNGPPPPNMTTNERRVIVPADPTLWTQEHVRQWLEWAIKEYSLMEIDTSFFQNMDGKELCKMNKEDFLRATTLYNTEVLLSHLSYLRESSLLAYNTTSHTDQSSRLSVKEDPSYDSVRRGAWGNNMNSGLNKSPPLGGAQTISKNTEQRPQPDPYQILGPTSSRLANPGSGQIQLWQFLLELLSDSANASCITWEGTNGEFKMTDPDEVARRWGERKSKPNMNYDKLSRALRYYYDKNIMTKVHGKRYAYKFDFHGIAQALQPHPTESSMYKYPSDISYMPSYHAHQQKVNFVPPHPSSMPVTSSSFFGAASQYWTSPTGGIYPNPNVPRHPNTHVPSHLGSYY
The settings on record: protein: recombinant; tags: N-terminal GST; dsDNA, one strand shown. The method, boiled down:
(§1)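 In yeast, human transcription factors were expressed with a GST fusion, then pulled down on glutathione beads and given DNA barcodes. Pooled with a tag-only sample, they were exposed to 200 nmole of a 16-mer random double-stranded DNA library (Tris/NaCl/DTT/glycerol buffer, room temperature, 30 min), washed, crosslinked with 0.1% formaldehyde, proximity-ligated using BsaI/T4 ligase for 1 h at 37 °C, PCR-amplified and read on an Illumina NextSeq500. Each hexamer's frequency of reads for a factor, divided by the matching frequency for the tag-only sample, gives the binding signal.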

The target in the next assay is T2, ELK1 (Homo sapiens, UniProt P19419 1-428).
T2 sequence: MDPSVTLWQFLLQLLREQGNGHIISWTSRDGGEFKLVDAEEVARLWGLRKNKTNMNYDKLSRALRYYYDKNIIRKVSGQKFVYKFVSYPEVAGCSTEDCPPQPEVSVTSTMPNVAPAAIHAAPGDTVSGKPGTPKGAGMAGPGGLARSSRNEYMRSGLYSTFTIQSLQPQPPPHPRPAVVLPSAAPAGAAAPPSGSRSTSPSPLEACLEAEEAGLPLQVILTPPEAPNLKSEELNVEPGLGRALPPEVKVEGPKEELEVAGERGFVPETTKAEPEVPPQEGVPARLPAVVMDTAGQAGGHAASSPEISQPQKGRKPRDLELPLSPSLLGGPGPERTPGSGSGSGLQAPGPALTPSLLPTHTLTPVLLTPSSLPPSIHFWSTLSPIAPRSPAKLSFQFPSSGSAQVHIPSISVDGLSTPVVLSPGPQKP
The settings on record: protein: recombinant; tags: N-terminal GST; dsDNA, one strand shown. The method, boiled down: as §1

The next assay deals with T3, GABPA (Homo sapiens, UniProt Q06546 1-454).
T3 sequence: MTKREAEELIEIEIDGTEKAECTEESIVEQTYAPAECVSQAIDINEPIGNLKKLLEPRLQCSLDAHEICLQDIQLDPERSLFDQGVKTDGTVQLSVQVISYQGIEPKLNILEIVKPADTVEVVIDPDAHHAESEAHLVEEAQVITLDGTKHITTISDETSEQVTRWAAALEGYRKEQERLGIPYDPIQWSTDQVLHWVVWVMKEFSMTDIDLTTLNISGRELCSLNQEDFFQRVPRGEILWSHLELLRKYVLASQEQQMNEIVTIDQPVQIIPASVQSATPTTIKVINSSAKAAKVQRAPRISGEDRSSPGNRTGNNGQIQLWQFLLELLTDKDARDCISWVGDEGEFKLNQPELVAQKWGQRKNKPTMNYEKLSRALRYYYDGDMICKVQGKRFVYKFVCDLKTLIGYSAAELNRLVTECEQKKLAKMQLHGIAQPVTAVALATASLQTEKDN
The settings on record: protein: recombinant; tags: N-terminal GST; dsDNA, one strand shown. Put shortly: as §1

The target in another assay is T4, ERG (Homo sapiens, UniProt P11308 1-479).
T4 sequence: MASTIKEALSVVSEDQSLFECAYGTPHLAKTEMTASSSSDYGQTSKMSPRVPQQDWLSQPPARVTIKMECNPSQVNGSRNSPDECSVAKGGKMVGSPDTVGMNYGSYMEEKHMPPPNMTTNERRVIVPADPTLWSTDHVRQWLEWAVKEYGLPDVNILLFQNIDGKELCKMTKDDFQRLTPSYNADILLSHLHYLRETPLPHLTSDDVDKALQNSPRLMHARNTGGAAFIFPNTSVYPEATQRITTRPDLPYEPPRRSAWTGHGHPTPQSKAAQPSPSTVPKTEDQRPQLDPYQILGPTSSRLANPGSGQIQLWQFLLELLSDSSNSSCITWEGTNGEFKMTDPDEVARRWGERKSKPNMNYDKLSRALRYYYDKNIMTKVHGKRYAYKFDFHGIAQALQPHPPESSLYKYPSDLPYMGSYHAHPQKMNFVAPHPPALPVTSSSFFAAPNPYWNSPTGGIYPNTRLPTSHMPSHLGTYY
The settings on record: protein: recombinant; tags: N-terminal GST; dsDNA, one strand shown. Put shortly:
as §1

A further assay deals with ELF1 (Homo sapiens, UniProt P32519 1-619). The settings on record: protein: recombinant; tags: N-terminal GST; dsDNA, one strand shown. The method, boiled down:
as §1

The target of a further assay is T5, EHF (Homo sapiens, UniProt Q9NZC4 1-300).
T5 sequence: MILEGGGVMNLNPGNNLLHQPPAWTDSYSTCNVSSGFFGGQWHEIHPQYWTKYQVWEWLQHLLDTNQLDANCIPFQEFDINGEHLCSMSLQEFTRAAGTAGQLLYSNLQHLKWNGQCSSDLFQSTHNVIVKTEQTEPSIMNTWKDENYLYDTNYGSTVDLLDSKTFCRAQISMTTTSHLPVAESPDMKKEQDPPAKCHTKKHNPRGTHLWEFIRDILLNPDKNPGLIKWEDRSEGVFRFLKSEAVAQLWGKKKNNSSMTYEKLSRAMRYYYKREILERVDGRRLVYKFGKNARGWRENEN
Conditions: protein: recombinant; tags: N-terminal GST; dsDNA, one strand shown. Put shortly:
as §1

In the next assay the target is SPI1 (Homo sapiens, UniProt P17947 1-270). Conditions: protein: recombinant; tags: N-terminal GST; dsDNA, one strand shown. Put shortly:
as §1

The target in another assay is SPIB (Homo sapiens, UniProt Q01892 1-262). The settings on record: protein: recombinant; tags: N-terminal GST; dsDNA, one strand shown. Put shortly:
as §1

The target of another assay is T6, ELK3 (Homo sapiens, UniProt P41970 1-407).
T6 sequence: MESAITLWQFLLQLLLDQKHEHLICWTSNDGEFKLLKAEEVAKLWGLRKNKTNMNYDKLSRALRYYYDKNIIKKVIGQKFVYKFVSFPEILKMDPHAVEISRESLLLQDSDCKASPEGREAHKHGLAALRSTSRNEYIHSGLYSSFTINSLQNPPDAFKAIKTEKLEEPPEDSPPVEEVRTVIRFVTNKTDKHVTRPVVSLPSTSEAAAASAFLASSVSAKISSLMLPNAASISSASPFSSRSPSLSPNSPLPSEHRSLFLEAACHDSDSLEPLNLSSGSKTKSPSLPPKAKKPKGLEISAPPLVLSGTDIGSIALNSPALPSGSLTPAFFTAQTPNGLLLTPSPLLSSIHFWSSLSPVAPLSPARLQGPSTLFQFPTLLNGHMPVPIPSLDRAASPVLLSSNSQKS
Conditions: protein: recombinant; tags: N-terminal GST; dsDNA, one strand shown. The method, boiled down:
as §1

Another assay addresses T7, FEV (Homo sapiens, UniProt Q99581 1-238).
T7 sequence: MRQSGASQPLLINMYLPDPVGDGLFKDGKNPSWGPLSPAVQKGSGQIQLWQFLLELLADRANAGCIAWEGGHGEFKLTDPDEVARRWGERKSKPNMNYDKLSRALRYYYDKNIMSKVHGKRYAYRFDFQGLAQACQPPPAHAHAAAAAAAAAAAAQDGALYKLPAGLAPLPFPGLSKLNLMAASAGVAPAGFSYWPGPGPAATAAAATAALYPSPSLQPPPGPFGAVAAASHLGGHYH
The settings on record: protein: recombinant; tags: N-terminal GST; dsDNA, one strand shown. The method, boiled down:
as §1

A further assay concerns the target ETV5 (Homo sapiens, UniProt P41161 1-510). Conditions: protein: recombinant; tags: N-terminal GST; dsDNA, one strand shown. Put shortly:
as §1

Another assay has as its target HSF1 (Homo sapiens, UniProt Q00613 1-529). Conditions: protein: recombinant; tags: N-terminal GST; chain copies: 3; dsDNA, one strand shown. Put shortly:
as §1

For another assay, the target named is T8, SPIC (Homo sapiens, UniProt Q8N5J4 1-248).
T8 sequence: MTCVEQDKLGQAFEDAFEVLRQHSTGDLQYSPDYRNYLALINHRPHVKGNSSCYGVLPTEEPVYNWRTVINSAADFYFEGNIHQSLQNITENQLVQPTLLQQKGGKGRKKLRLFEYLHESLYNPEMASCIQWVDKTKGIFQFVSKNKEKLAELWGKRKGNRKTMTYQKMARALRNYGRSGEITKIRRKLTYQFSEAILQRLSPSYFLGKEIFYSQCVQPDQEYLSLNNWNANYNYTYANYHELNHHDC
The settings on record: protein: recombinant; tags: N-terminal GST; dsDNA, one strand shown. The method, boiled down: as §1

A further assay concerns the target ELF4 (Homo sapiens, UniProt Q99607 1-663). Conditions: protein: recombinant; tags: N-terminal GST; dsDNA, one strand shown. Put shortly: as §1
In the next assay the target is T9, ELK4 (Homo sapiens, UniProt P28324-2 1-405).
T9 sequence: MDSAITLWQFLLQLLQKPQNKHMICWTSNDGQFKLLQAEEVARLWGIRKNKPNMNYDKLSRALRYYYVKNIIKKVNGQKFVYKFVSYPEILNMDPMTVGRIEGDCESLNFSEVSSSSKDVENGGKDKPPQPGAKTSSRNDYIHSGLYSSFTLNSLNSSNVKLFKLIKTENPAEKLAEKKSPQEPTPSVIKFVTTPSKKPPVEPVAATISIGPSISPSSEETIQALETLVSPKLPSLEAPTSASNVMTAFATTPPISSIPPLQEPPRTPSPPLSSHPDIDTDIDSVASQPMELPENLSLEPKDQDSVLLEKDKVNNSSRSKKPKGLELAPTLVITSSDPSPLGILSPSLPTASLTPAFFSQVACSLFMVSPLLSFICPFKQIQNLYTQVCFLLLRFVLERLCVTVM
Conditions: protein: recombinant; tags: N-terminal GST; dsDNA, one strand shown. Put shortly: as §1

The next assay deals with T10, ETV2 (Homo sapiens, UniProt O00321 1-342).
T10 sequence: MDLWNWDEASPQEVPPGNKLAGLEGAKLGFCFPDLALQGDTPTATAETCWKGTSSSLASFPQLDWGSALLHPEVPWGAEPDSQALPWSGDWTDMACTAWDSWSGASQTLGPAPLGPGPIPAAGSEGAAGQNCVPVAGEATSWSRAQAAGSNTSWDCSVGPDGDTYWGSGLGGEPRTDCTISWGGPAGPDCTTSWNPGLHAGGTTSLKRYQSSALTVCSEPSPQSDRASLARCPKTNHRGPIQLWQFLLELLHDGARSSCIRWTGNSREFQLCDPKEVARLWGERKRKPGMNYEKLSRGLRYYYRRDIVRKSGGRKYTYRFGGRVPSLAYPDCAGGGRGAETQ
Conditions: protein: recombinant; tags: N-terminal GST; dsDNA, one strand shown. Put shortly:
as §1

A further assay concerns the target T11, ELF3 (Homo sapiens, UniProt P78545 1-371).
T11 sequence: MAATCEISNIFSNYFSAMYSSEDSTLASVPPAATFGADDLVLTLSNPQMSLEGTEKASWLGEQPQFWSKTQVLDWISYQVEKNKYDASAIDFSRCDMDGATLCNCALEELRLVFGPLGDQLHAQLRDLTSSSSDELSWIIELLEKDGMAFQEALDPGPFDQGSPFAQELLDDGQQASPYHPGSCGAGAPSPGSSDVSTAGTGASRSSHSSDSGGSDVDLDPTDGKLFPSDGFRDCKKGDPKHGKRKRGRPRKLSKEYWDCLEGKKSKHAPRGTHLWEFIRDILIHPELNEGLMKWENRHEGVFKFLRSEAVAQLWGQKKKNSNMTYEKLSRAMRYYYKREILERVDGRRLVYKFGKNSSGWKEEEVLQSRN
Conditions: protein: recombinant; tags: N-terminal GST; dsDNA, one strand shown. Put shortly:
as §1

The target in another assay is CRX (Homo sapiens, UniProt O43186 1-299). Conditions: protein: recombinant; tags: N-terminal GST; dsDNA, one strand shown. The method, boiled down: as §1
The next assay addresses ETV1 (Homo sapiens, UniProt P50549 1-477). Conditions: protein: recombinant; tags: N-terminal GST; dsDNA, one strand shown. Put shortly:
as §1

Sequence of SPIB (Q01892 whole entry): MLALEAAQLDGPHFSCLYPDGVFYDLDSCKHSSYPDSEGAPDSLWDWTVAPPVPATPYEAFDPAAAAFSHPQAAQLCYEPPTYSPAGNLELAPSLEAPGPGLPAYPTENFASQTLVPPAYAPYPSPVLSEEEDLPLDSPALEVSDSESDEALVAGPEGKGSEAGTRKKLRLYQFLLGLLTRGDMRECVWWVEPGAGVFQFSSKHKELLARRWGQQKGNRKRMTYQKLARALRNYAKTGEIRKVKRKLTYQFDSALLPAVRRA
Sequence of ETV5 (P41161 whole entry): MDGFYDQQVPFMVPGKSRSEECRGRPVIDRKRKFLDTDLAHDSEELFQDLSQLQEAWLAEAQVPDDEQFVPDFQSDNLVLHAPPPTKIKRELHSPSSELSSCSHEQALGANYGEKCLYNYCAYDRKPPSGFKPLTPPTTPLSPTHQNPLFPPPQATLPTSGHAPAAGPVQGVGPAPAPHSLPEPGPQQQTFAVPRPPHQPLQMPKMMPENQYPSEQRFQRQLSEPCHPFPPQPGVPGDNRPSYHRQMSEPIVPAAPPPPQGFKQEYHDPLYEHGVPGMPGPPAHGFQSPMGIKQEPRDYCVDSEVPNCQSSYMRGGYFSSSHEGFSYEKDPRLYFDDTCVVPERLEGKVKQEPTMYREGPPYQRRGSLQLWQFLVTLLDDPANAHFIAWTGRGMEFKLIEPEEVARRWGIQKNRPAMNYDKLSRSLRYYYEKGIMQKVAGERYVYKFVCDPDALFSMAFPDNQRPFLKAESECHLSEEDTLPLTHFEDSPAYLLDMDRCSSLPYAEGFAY
Sequence of HSF1 (Q00613 whole entry): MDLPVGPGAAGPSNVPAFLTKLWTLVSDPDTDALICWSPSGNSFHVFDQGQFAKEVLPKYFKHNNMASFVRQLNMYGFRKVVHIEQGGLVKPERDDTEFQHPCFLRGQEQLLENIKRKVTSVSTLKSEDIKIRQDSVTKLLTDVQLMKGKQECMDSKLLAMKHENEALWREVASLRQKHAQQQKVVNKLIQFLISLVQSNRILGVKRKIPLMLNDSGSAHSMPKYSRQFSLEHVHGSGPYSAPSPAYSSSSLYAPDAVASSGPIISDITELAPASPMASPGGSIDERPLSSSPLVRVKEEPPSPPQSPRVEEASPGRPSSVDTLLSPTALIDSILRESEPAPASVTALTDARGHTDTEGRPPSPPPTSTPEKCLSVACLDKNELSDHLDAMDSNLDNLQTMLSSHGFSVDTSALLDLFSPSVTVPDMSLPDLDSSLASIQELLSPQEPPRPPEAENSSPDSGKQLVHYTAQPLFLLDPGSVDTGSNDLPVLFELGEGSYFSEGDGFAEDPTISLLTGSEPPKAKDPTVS
Sequence of ETV1 (P50549 whole entry): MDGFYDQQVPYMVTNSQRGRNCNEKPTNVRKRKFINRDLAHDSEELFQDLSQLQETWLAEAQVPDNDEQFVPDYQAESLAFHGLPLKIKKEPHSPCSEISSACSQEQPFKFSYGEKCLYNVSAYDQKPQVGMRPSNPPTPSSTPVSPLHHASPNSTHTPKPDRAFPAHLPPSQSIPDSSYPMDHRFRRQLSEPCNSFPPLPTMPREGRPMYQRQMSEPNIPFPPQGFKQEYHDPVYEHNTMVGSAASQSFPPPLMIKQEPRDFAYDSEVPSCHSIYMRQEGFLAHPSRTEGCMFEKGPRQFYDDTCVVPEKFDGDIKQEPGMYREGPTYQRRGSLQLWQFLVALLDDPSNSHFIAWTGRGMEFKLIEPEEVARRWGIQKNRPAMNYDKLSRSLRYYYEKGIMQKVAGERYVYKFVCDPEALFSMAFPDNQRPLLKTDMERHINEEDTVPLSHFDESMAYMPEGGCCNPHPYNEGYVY
Sequence of CRX (O43186 whole entry): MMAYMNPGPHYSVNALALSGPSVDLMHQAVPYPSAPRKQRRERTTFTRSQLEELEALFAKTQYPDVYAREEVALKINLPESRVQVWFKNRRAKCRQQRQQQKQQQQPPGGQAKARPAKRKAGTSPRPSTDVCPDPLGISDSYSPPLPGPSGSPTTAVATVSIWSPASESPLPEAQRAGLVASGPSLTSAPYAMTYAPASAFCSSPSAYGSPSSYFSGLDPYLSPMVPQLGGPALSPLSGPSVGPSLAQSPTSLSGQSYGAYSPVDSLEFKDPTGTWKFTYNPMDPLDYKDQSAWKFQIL
Sequence of ELF4 (Q99607 whole entry): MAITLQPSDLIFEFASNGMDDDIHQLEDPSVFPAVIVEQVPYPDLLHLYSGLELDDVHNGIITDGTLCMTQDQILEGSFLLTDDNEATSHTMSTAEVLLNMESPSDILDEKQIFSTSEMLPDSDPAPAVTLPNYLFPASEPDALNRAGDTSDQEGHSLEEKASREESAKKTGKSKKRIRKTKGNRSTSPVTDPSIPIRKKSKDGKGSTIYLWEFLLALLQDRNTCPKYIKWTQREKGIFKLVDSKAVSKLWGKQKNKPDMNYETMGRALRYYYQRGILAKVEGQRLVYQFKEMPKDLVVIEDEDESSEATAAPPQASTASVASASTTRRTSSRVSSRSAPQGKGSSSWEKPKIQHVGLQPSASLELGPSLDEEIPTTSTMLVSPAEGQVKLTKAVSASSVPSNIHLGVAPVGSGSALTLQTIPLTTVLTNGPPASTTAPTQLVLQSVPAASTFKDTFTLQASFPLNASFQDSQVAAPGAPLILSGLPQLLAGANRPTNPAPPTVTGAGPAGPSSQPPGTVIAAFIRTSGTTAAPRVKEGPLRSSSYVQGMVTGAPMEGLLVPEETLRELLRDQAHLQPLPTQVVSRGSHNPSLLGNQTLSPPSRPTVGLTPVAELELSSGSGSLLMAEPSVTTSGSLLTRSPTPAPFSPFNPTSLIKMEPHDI
Sequence of ELF1 (P32519 whole entry): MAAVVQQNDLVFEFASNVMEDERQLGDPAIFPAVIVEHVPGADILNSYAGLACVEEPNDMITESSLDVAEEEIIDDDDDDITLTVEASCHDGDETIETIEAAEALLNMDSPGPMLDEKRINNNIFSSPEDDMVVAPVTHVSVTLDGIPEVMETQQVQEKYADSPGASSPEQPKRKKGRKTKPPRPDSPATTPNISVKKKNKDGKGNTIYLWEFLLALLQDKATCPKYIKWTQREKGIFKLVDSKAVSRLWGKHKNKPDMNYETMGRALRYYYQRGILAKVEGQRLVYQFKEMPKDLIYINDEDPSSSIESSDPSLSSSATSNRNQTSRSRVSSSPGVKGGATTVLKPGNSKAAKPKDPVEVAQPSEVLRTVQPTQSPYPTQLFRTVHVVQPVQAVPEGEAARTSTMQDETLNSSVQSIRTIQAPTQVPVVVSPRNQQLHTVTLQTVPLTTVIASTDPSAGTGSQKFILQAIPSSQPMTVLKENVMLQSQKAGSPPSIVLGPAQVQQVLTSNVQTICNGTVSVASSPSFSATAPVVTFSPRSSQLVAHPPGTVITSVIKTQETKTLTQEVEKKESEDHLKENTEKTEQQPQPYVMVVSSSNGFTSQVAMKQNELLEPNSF

As for CTTGTG, the binding signal is 1.57 fold enrichment (6-mer frequency, TF over GST control) with FLI1; 1.58 fold enrichment (6-mer frequency, TF over GST control) in the assay with ELK1; 1.45 fold enrichment (6-mer frequency, TF over GST control) in the assay with GABPA; 1.45 fold enrichment (6-mer frequency, TF over GST control) in the assay with ERG; 1.46 fold enrichment (6-mer frequency, TF over GST control) with ELF1; 1.44 fold enrichment (6-mer frequency, TF over GST control) in the assay with EHF. Further, the binding signal was 1.46 fold enrichment (6-mer frequency, TF over GST control) with SPI1; 1.68 fold enrichment (6-mer frequency, TF over GST control) in the assay with SPIB; 1.6 fold enrichment (6-mer frequency, TF over GST control) in the assay with ELK3; 1.39 fold enrichment (6-mer frequency, TF over GST control) in the assay with FEV; 1.51 fold enrichment (6-mer frequency, TF over GST control) in the assay with ETV5; 1.25 fold enrichment (6-mer frequency, TF over GST control) with HSF1. The binding signal with SPIC was 1.45 fold enrichment (6-mer frequency, TF over GST control); in the assay with ELF4 it was 1.59 fold enrichment (6-mer frequency, TF over GST control); with ELK4, 1.26 fold enrichment (6-mer frequency, TF over GST control); with ETV2 it was 1.44 fold enrichment (6-mer frequency, TF over GST control); with ELF3 it was 1.5 fold enrichment (6-mer frequency, TF over GST control); with CRX, 1.25 fold enrichment (6-mer frequency, TF over GST control). In addition, the binding signal in the assay with ETV1 was 1.44 fold enrichment (6-mer frequency, TF over GST control).
